The values that follow come from PubChem BioAssay.

Assay [1] in a line: antimalarial activity against Dd2 strain (AID 2302;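 active means growth inhibition above 50% at the single 2 µM test dose, taken to imply half-maximal potency below 2 µM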;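 further: 0% = DMSO untreated growth and 100% = chloroquine plus artemisinin killed control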). Conditions: P. falciparum Dd2 in RBCs, LDH growth readout, 72 h; at 2 µM; stronger effect = higher value.
The nature of assay [2]: human hepatoma cell viability loss – ATP luminescence, cytotoxicity control for P. falciparum antimalarial project, primary screen (AID 2303;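 active means inhibition above 50%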;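 further: 0% = DMSO wells and 100% = digitonin-killed cells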). To be noted: HepG2 viability, 24-48 h, at 10 µM, stronger effect = higher value.
In assay [3] the target is L-lactate dehydrogenase (Plasmodium falciparum (isolate CDC / Honduras)) (UniProt Q27743). Kind of assay: PfLDH activity inhibition – cell lysate, 3D7 strain, counter-screen for P. falciparum growth inhibition project (AID 2304).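 Further: 0% = vehicle and 100% = reference inhibitor.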 To be noted: P. falciparum 3D7 crude extract, LDH APAD/NBT absorbance; at 2 µM; stronger effect = higher value.
Assay [4] is described as follows: inhibition of 3D7 malaria parasite growth – strain 3D7 (AID 2306).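 Further: 0% = DMSO wells and 100% = chloroquine plus artemisinin control wells.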 Conditions: P. falciparum 3D7 erythrocytic growth, LDH absorbance, 72 h; at 2 µM; stronger effect = higher value.
Assay [5] concerns the target Calcium-dependent protein kinase 1 (Plasmodium falciparum (isolate 3D7)) (UniProt P62344). Kind of assay: PfCDPK1 kinase inhibitors, biochemical, TCAMS library (AID 1159585; cut-off not given, nearly all actives have IC50 up to about 0.98 µM;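 further: inhibitors leave more ATP so luminescence rises with inhibition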). Conditions: recombinant PfCDPK1, Kinase-Glo ATP depletion luminescence.
Assay [6] addresses Plasmodium falciparum protein kinase 6 (PK6, PF3D7_1337100) (UniProt Q8IDW1). Kind of assay: PfPK6 kinase inhibitors, biochemical, TCAMS library (AID 1159586). Conditions: recombinant PfPK6, Kinase-Glo ATP depletion luminescence.
For assay [7], the target named is Protein kinase 7 (PK7), Plasmodium falciparum 3D7 (PF3D7_0213400) (UniProt Q7YTF7). Kind of assay: inhibition of Plasmodium PK7 catalytic activity – biochemical, TCAMS antimalarial set, Kinase-Glo luminescence (AID 1159587). Conditions: recombinant PfPK7, Kinase-Glo ATP depletion luminescence.
Assay [8] has as its target Calcium-dependent protein kinase 4 (Plasmodium falciparum (isolate 3D7)) (UniProt Q8IBS5). Kind of assay: PfCDPK4 kinase inhibitors, biochemical, TCAMS library (AID 1159588; cut-off not given, nearly all actives have IC50 up to about 0.91 µM). Conditions: recombinant PfCDPK4, Kinase-Glo ATP depletion luminescence.

Structures are written as SMILES. Values without a mark were called inactive. For part of these data: Results with a measured potency or affinity are listed apart. Activity calls are given as the source filed them. Unless noted, how the calls were made is not given here.

Calcium-dependent protein kinase 4 (Plasmodium falciparum (isolate 3D7)), sequence (Q8IBS5 whole entry, looked up): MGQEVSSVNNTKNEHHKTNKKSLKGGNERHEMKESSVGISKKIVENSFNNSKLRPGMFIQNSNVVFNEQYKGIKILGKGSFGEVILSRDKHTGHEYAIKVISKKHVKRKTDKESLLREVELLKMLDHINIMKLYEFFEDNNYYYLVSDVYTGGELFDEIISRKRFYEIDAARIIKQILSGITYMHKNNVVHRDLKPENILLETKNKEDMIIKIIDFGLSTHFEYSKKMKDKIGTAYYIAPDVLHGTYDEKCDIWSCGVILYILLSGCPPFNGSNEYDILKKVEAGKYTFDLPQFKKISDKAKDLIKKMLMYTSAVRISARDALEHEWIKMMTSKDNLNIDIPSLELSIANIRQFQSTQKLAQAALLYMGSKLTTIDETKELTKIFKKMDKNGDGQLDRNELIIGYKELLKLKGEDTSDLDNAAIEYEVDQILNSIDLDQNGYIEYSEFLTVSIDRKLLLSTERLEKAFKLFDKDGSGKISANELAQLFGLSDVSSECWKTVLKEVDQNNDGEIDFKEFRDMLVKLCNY
L-lactate dehydrogenase (Plasmodium falciparum (isolate CDC / Honduras)), sequence (Q27743 whole entry, looked up): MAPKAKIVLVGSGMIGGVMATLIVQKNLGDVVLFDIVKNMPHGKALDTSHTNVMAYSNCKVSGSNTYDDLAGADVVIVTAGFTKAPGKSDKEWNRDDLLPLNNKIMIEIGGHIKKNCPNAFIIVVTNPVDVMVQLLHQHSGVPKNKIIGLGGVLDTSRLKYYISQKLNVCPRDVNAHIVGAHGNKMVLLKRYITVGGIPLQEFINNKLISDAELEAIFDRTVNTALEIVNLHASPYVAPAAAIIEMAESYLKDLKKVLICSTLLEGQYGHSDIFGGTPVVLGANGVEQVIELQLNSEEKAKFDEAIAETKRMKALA
Protein kinase 7 (PK7), Plasmodium falciparum 3D7 (PF3D7_0213400), sequence (Q7YTF7 1-343): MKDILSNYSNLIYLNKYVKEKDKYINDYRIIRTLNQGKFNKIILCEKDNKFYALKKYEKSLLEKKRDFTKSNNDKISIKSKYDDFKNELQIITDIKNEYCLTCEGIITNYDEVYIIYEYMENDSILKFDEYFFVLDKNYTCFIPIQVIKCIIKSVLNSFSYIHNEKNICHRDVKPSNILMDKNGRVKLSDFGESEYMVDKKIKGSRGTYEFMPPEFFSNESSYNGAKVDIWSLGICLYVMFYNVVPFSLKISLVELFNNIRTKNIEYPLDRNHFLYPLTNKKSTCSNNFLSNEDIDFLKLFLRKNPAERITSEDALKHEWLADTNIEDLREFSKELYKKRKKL
Calcium-dependent protein kinase 1 (Plasmodium falciparum (isolate 3D7)), sequence (P62344 whole entry, looked up): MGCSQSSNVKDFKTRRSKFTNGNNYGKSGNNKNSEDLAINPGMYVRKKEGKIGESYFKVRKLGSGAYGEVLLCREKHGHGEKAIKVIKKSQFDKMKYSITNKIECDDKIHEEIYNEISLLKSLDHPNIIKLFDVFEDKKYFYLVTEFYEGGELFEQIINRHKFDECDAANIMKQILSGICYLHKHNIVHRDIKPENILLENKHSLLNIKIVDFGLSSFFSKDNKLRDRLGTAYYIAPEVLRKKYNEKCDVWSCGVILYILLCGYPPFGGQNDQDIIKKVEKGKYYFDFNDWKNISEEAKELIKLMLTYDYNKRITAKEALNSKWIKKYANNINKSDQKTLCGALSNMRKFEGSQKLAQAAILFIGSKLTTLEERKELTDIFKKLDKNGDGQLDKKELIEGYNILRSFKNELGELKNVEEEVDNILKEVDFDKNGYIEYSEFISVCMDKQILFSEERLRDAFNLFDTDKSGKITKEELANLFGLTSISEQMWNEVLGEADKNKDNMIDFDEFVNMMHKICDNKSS
Plasmodium falciparum protein kinase 6 (PK6, PF3D7_1337100), sequence (Q8IDW1 1-305): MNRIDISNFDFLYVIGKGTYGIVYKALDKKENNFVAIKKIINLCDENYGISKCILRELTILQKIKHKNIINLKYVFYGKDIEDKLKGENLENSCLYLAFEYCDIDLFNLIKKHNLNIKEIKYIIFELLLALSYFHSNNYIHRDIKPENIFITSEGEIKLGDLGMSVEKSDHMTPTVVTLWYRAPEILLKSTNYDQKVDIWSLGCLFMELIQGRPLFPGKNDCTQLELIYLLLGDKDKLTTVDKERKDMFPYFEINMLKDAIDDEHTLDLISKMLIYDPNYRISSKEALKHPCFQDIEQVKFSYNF

As to `O=C(Nc1ccccc1Br)c1cn(-c2ccccc2)nc1-c1cccc([N+](=O)[O-])c1`, the figures for the growth inhibition in assay [1] and in assay [4] were 36% and 92% (active), respectively. For the same compound, the inhibition in assay [2] is 7%; in assay [3], -5%. In addition, the result in assay [5], in assay [6], in assay [7] and in assay [8] was inactive.

For `CCC(CN1C(=O)C(c2ccccc2)(c2ccccc2)N=C1N)c1ccccc1` (centres undefined), the growth inhibition in assay [1] and in assay [4] was 98% (active) throughout. The inhibition in assay [2] is 11%; in assay [3] it was -2%. Besides, the outcome in assay [5], in assay [6], in assay [7] and in assay [8] was inactive.

With `CCCN(CCC)CCCN(CCCN(CCC)CCC)c1cc(C)nc(Nc2ccc(Cl)cc2)n1`, the growth inhibition in assay [1] and in assay [4] was 101% (active) in each case. Further, the inhibition is 34% in assay [2] and -6% in assay [3]. Besides, the outcome in assay [5], in assay [6], in assay [7] and in assay [8] was inactive.
